In PubChem BioAssay (NCATS):
Records with an inconclusive call do not appear. Activity calls are given as the source filed them. Calls follow the shape of the full dose curve.

The compounds below were run against Vitamin D3 receptor (Homo sapiens) (UniProt P11473) (assay: qHTS assay for small molecule antagonists of vitamin D receptor signaling (AID 588541;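 also: receptor activated by calcitriol during compound treatment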)). Settings: HEK293T VDR-UAS-bla, beta-lactamase ratio, antagonist mode; series mostly up to 76.7 µM; activity change, negative = inhibition: at the top concentration.
Vitamin D3 receptor (Homo sapiens), sequence (P11473 whole entry, looked up): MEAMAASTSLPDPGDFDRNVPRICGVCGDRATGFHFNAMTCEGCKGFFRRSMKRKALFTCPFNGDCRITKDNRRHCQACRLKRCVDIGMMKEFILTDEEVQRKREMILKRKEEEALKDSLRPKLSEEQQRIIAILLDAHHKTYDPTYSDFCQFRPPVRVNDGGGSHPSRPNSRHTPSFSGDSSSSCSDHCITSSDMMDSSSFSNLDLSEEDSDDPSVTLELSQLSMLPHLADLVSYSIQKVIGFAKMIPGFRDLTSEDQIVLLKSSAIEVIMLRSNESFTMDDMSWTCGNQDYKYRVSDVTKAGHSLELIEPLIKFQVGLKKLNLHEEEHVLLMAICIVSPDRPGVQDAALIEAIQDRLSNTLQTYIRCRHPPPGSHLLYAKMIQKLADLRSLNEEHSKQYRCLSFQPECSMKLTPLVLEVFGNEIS
Source text: NIH Chemical Genomics Center [NCGC]
U.S. Environmental Protection Agency [EPA]
National Institutes of Environmental Health Sciences [NIEHS]
National Toxicology Program [NTP]
The Vitamin D receptor (VDR) is a member of nuclear hormone receptor superfamily and it plays a critical role in calcium homeostasis and bone metabolism. It plays a role in inducing cell differentiation, inhibiting cell growth and in thrombogenicity. So, VDR that mediates these effects represents a pharmacological target in prevention and treatment of hyperproliferative malignancies, such as cancer and psoriasis, cardiovascular, immunological, inflammatory and renal diseases etc.
NCGC Assay Protocol Summary
Using a beta-lactamase reporter-gene under control of Vitamin D receptor (VDR) response element, a cell-based assay [GeneBLAzer (VDR -UAS-bla assay developed by Invitrogen] was used to measure VDR ligands signaling. GeneBLAzer VDR -UAS-bla HEK293T cells were used with assay medium containing 2% charcoal-stripped FBS. The assay was performed in clear bottom black Greiner 1536-well plates. Library compounds were measured for their ability to inhibit the reporter gene activity. Compounds were screened in a titration series in 1536-well format. The fluorescence intensity (405 nm excitation, 460/530 nm emission) was measured using an EnVision plate reader. Data was normalized relative to 1-alpha,25-Dihydroxy vitaminD3 control (50 nM, 100%) and DMSO only wells (basal, 0%). Concentration-response titration points for each compound were fitted to the Hill equation yielding concentrations of half-maximal inhibition (IC50) and maximal response (efficacy) values.
qHTS protocol for VDR beta-lactamase assay in antagonist mode
[Step] [Parameter] [Value] [Description]
1. Reagent; 5 uL; 2000 cells/well
2. Incubation; 37 C for 5 hrs
4. Controls (DMSO); 23 nL,
5. Agonist (Stimulator); 1uL; 1-alpha,25-Dihydroxy vitaminD3 at 50 nM and 3 nM final concentrations
6. Incubation; 37 C for 16 hrs
7. Detection reagent; 1 uL of CCF4-dye
8. Incubation; RT for 2 hrs
9. Detection; Fluorescence; Envision plate reader
% is scaled to controls: 0 for no effect and ±100 for the full control effect.

Compound | outcome | activity change, negative = inhibition
[O-][Br+2]([O-])O | inactive | –
C1CCC2CCCCC2C1 (stereo not given) | – | -0.889% (inactive)
C=CC1CC=CCC1 (stereo not given) | inactive | –
CCCCCCCCCc1ccc(O)cc1 | – | -0.331% (inactive)
CC(C)Nc1nc(Cl)nc(NC(C)C)n1 | – | 0.321% (inactive)
Cc1ccc2ccccc2c1 | – | -1.42% (inactive)
CNC(=O)Oc1cccc2c1OC(C)(C)O2 | – | -1.78% (inactive)
Clc1nc(Cl)nc(Cl)n1 | inactive | –
CC(C)(OO)c1ccccc1 | – | 0.31% (inactive)
S=C=Nc1cccc2ccccc12 | – | 6.2% (inactive)
O=C(Cl)/C=C/C(=O)Cl | – | -1.58% (inactive)
CCOP(=S)(OCC)SCSC(C)(C)C | inactive | –
Cc1cccc(C#N)c1 | – | -9.42% (inactive)
O=[N+]([O-])c1ccc(Cl)c(Cl)c1 | – | 4.35% (inactive)
O=C(O)C1C2CCC(O2)C1C(=O)O (stereo not given) | – | -7.82% (inactive)
CC(C)OC(=O)Nc1cccc(Cl)c1 | – | 5.38% (inactive)
Brc1ccc(Oc2cc(Br)c(Br)cc2Br)c(Br)c1 | inactive | –
COP(N)(=O)SC (stereo not given) | inactive | –
Nc1ccccc1Cl | – | -1.05% (inactive)
CCCCSP(=O)(SCCCC)SCCCC | – | -8.3% (inactive)

Compound | outcome | activity change, negative = inhibition
COC1=CC(=O)O[C@@H](/C=C/c2ccc3c(c2)OCO3)C1 | – | -0.206% (inactive)
C=CCOC(=O)c1ccccc1N | – | -3.87% (inactive)
CC(C)N1C(=O)c2ccccc2NS1(=O)=O | – | 1.43% (inactive)
ClC(Cl)=C(c1ccc(Cl)cc1)c1ccc(Cl)cc1 | inactive | –
BrCCBr | inactive | –
O=C(Cl)C(Cl)(Cl)Cl | – | -0.931% (inactive)
ClC(Cl)=C(Cl)Cl | inactive | –
C/C=C/c1ccc2c(c1)OCO2 | – | -1.53% (inactive)
C=C(C)C(=O)OCC1CO1 (stereo not given) | – | -0.553% (inactive)
c1ccc2c(c1)CCCC2 | – | -0.234% (inactive)
CCSC(=O)Cl | – | 1.76% (inactive)
C=CCOC(C)=O | – | -6.85% (inactive)
CCC(=O)Nc1ccc(Cl)c(Cl)c1 | – | 9.46% (inactive)
COc1nc(NC(C)C)nc(NC(C)C)n1 | – | 6.17% (inactive)
c1ccc(N=Nc2ccccc2)cc1 | inactive | –
CCS(=O)CCSP(=O)(OC)OC (stereo not given) | – | -1.3% (inactive)
Oc1ccc(Cl)cc1Cl | inactive | –
CCN(CC)c1ccccc1 | – | -2.14% (inactive)
CCCC(=O)Cl | – | 13.9% (inactive)
ClC1=C(Cl)C2(Cl)C3C4C=CC(C4)C3C1(Cl)C2(Cl)Cl (stereo not given) | – | -0.376% (inactive)
